Measured values taken from the supplement of paper PMC11732987, “Enantioselective OTUD7B fragment discovery through chemoproteomics screening and high-throughput optimisation” (Communications Chemistry, 2025).

Columns and labels:
Assay in all cases: log2 ratio of Biotin-Ahx-Ub-VS probe labelling (fragment/DMSO); higher = less target engagement (more negative = stronger competition), active = hit call of the paper (q ≤ 0.05, log2 ratio ≤ -1)
Details in all cases: compound concentration: 200 uM; treatment time: 3 h
[1] = molecular target: USP34 (UniProt Q70CQ2)
Chain of USP34 (Q70CQ2 whole entry, the tested form may be a part): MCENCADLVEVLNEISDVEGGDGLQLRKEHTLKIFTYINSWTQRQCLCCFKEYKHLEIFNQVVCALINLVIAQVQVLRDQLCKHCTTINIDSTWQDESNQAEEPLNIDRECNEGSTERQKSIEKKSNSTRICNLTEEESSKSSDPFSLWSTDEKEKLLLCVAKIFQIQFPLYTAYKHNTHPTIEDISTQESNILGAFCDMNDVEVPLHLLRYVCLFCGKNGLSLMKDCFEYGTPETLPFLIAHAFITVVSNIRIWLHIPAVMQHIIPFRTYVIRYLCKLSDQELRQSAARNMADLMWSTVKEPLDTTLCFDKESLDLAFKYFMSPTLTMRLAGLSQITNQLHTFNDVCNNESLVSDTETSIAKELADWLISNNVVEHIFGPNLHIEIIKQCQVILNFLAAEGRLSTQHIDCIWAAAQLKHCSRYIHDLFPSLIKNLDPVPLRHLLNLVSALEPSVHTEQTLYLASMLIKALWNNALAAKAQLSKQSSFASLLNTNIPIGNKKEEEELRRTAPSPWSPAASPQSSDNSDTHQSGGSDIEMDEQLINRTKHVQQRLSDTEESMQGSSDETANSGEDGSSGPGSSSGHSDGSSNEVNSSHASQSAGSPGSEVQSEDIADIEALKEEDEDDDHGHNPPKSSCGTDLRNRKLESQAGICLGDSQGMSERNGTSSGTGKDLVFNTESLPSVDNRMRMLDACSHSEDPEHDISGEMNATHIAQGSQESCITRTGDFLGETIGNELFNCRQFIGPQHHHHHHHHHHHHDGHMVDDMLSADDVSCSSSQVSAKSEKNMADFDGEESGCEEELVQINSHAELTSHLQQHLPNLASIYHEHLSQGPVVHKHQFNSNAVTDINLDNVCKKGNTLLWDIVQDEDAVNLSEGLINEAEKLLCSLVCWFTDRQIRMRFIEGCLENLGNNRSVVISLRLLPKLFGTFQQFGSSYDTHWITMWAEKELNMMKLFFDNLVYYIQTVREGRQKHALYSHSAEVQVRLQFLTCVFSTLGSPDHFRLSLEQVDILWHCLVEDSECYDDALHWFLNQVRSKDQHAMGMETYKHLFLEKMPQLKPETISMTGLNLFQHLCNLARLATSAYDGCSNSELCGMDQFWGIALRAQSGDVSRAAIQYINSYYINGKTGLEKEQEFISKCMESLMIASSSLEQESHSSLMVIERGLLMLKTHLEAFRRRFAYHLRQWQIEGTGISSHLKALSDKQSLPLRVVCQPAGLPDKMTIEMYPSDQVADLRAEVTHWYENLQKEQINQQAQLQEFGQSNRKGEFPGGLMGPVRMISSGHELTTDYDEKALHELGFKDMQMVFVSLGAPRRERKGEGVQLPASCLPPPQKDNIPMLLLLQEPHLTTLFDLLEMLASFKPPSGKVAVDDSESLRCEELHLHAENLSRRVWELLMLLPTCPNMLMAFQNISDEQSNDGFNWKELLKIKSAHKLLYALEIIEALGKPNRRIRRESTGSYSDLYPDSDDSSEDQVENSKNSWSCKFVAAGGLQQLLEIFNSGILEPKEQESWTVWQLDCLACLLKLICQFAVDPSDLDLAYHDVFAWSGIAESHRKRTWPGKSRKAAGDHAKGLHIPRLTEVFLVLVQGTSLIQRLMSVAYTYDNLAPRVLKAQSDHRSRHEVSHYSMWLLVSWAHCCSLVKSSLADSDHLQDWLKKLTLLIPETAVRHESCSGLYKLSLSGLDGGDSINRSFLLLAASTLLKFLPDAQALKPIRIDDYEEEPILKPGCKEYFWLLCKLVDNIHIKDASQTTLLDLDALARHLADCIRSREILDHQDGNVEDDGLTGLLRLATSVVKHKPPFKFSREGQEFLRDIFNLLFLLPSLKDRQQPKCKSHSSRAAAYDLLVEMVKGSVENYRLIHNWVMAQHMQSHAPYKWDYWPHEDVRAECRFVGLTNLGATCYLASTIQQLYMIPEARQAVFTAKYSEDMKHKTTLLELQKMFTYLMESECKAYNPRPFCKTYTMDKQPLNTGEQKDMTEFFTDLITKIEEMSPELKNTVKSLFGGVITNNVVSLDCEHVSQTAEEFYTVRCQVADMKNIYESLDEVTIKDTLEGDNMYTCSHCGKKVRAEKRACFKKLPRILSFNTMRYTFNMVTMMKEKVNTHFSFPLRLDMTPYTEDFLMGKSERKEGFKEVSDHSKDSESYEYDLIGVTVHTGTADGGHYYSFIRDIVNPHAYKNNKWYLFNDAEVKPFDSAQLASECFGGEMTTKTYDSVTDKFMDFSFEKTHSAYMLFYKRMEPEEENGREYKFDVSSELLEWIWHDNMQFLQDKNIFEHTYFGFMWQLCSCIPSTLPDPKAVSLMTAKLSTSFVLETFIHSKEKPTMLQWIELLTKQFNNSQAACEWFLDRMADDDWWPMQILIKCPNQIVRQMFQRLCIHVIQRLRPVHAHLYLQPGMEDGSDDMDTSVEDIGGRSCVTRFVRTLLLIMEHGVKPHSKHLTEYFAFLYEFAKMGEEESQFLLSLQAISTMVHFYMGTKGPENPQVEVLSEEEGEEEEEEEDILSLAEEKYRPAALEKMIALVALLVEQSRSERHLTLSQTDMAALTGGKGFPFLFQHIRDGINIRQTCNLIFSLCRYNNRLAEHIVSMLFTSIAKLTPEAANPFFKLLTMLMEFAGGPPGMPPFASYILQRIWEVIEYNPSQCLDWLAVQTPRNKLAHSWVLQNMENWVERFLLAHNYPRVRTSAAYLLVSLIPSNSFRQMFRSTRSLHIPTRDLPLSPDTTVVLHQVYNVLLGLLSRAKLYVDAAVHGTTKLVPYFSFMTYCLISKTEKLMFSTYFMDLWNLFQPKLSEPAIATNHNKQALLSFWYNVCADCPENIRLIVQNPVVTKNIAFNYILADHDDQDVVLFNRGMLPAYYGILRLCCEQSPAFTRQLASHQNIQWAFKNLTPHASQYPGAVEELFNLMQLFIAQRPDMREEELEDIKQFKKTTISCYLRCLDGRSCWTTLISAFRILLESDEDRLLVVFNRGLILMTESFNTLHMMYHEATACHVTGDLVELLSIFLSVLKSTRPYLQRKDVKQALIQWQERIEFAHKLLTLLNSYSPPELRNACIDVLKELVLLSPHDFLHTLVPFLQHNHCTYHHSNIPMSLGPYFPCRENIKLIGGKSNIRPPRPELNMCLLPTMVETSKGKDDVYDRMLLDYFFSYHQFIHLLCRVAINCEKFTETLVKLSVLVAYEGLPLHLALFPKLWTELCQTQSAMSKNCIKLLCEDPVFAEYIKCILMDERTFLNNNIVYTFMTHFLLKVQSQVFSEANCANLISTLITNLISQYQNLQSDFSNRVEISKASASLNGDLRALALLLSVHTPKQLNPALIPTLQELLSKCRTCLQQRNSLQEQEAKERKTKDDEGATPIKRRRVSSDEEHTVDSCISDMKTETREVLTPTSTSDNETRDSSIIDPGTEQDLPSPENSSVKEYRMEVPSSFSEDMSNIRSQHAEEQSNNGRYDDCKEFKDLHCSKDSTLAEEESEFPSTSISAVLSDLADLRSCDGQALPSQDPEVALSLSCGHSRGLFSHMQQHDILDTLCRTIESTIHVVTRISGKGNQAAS
Procedure, shortened: (§1)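 Labelled DUBs from HEK293T lysate were NeutrAvidin-enriched, digested with LysC and trypsin, and run by diaPASEF LC-MS/MS. Before that, each 495 µg sample in Tris/CHAPS/IGEPAL buffer with protease inhibitors was treated in triplicate with fragment at 200 µM or vehicle for 3 h, then with Biotin-Ahx-Ub-VS at 0.5 µM final for 1 h. Values are average log2 ratios of fragment over vehicle by unpaired t-test, based on global-median-normalised Spectronaut label-free quantities from proteins with ≥2 unique peptides.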

[2] = molecular target: T1, USP36 (UniProt Q9P275)
T1 sequence (whole entry): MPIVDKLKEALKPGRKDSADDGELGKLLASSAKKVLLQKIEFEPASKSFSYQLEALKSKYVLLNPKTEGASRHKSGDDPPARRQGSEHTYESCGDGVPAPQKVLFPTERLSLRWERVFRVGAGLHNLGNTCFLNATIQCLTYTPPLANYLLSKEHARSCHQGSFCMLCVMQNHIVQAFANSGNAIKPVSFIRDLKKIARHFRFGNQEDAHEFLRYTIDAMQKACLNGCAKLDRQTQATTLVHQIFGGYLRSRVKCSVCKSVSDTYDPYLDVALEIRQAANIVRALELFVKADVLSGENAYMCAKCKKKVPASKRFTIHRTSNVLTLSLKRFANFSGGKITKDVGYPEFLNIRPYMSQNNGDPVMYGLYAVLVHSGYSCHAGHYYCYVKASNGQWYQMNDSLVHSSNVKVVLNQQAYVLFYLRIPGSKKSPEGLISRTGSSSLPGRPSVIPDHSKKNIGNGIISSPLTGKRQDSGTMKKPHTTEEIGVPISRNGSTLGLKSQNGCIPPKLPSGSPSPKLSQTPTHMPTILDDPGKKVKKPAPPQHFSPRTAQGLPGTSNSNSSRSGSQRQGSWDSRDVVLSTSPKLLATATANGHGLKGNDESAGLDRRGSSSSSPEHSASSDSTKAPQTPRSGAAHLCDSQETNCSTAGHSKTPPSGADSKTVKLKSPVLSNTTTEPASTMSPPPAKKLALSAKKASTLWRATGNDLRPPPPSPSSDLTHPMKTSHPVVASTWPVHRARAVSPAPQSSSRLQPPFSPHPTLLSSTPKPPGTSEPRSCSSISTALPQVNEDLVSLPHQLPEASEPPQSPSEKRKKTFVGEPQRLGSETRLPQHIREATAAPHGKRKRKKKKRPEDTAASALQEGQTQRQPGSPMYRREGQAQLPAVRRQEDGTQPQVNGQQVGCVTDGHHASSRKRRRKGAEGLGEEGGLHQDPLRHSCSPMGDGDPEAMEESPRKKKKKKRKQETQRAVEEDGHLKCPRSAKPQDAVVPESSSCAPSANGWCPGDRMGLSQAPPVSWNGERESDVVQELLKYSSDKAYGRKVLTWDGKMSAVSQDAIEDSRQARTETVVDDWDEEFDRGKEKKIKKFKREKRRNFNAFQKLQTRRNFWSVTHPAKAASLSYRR
Procedure, shortened: as §1

[3] = molecular target: T2, USP38 (UniProt Q8NB14)
T2 sequence (whole entry): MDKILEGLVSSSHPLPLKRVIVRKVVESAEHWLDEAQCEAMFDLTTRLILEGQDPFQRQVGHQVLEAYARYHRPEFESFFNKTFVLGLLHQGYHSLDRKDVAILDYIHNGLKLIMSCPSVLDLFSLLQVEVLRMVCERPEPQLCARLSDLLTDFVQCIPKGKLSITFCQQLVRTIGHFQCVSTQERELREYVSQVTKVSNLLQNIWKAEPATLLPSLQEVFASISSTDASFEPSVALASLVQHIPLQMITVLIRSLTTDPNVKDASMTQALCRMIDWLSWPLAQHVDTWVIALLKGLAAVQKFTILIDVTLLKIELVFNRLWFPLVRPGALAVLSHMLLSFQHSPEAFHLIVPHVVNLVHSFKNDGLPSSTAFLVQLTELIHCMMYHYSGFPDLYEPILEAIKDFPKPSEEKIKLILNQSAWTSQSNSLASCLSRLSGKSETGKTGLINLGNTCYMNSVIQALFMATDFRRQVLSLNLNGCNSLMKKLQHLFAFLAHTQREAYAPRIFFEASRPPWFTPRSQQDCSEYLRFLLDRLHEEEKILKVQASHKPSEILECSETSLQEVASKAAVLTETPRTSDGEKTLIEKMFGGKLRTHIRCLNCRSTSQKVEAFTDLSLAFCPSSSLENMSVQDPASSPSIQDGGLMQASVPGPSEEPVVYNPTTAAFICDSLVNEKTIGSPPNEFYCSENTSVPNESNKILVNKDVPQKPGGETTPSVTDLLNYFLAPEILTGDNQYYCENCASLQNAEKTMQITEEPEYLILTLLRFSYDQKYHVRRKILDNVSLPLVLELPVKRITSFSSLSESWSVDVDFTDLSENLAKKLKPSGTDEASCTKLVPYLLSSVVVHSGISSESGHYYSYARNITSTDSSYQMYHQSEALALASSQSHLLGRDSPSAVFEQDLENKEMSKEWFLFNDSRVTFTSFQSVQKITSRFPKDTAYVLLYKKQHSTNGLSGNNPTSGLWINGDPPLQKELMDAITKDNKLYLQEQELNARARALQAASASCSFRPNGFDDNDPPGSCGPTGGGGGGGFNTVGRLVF
Procedure, shortened: as §1

[4] = molecular target: T3, USP39 (UniProt Q53GS9)
T3 sequence (whole entry): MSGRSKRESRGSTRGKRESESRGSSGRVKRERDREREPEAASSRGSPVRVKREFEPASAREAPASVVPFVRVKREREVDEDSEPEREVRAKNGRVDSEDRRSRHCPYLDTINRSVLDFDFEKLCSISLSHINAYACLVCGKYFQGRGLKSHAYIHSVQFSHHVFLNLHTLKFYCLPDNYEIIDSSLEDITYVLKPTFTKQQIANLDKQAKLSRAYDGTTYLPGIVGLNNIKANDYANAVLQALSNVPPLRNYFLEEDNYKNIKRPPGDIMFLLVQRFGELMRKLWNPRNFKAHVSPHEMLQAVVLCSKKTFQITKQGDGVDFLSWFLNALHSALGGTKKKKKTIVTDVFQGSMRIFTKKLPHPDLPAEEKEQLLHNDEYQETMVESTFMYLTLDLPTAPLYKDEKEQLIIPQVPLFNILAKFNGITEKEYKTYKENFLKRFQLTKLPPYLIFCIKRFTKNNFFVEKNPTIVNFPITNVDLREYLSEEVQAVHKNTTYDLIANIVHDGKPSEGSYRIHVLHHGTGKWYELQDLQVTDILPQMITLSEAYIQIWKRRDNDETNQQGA
Procedure, shortened: as §1

[5] = molecular target: T4, USP4 (UniProt Q13107)
T4 sequence (whole entry): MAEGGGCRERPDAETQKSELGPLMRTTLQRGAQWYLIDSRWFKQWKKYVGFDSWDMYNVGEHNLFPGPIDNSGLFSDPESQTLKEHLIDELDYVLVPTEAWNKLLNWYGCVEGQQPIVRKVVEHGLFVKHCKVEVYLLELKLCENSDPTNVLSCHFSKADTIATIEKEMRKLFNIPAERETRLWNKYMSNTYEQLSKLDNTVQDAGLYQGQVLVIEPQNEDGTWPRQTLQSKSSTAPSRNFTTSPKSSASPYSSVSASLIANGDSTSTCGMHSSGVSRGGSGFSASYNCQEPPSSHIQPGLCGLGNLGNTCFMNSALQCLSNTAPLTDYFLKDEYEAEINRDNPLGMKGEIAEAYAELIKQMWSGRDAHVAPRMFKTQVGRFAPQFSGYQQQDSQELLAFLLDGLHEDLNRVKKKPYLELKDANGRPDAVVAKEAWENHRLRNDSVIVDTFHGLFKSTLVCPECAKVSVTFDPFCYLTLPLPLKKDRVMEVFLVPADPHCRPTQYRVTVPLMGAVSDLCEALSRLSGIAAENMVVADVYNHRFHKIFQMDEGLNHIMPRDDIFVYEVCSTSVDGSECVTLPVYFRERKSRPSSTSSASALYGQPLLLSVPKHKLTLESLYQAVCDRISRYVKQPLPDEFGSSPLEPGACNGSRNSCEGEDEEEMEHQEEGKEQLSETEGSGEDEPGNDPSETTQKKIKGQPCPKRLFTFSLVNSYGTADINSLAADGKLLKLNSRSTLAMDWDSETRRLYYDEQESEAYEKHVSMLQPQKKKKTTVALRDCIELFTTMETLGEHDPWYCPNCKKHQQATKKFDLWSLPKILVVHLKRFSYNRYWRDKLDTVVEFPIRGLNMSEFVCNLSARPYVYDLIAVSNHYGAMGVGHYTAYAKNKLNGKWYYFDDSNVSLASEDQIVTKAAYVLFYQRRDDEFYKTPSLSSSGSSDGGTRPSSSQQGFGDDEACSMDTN
Procedure, shortened: as §1

Measured: log2 ratio of Biotin-Ahx-Ub-VS probe labelling

O=C(CCl)N1CCCN(C(=O)c2ccc(Cl)cc2)CC1
inactive: [1] -0.425 | [2] 0.0741 | [3] -0.22 | [4] -0.317 | [5] -0.259
